# Experimental data: the OligoGym collection
# Target: TCEANC2
# Experiment: pooled miR-30 sensor sort-seq; sequence = guide strand
# Conditions: shRNA
# Further: reference of the scale not given here.
row,Sequence,sensor-assay potency score (higher = more potent)
1,TAGAAGGTCTATTTGAATGTTT,-0.0592
2,TTGATCAGGAAGCTCCAGCATA,-0.895
3,TTCACAGTGTGACCTATCCTTG,-0.944
4,TTGAGTTTCAGTTACCTGCAGG,-0.555
5,TACAACCACAACTCTCTTCAGA,-0.694
6,TTACGCATCTTGTTCACAGTGT,0.769

# Target: TCERG1
# Experiment: as above
# Conditions: shRNA
row,Sequence,sensor-assay potency score (higher = more potent)
1,TTCTGATTGCTGAATAACCTTA,-0.804
2,TTGTCTTTTACTTTGCTCCATC,-0.934
3,TTGATGAACTATCTACTGCTTT,-0.0553
4,TGAATCTTGAATCTTTAGCATG,-1.15
5,TGGATCGACAGCATTGTCGGAG,-0.29
6,TTGTGCTTGCACTTGTGCCTGG,0.389
7,TACATACTGATCAAACACCTGT,0.349
8,TTATTATCGTCTCTCTTCCGTT,-0.906
9,TATCAGACCATGACACATCTGA,0.29
10,TTGCTTTGAATCTTGAATCTTT,0.533
11,TTAATCTTCTCTTCTAACTTTT,-0.478
12,TTTATTATCGTCTCTCTTCCGT,0.45
